Screens as filed in PubChem BioAssay.
The list is not random: actives were taken first. Their share in the collection is about 8.7%.
Pf growth 48h: Primary qHTS for delayed death inhibitors of the malarial parasite plastid, 48 hour incubation | P. falciparum luciferase growth in erythrocytes, 48 h | Potency, µM (titrated, usually from 28.7 µM), for inactives: top-dose activity change, negative = inhibition, actives largely listed as inhibitors | 310,000 tested, 5.9% active | AID 504832, 2011
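Luciferase-expressing P. falciparum in infected erythrocytes (2% hematocrit, 0.1% parasitemia final) in RPMI 1640/0.5% Albumax were exposed to compound for 48 hours at 37 C, 5% CO2; growth read as luminescence.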
AMA1-RON2 inh: qHTS for Inhibitors of AMA1-RON; Towards Development of Antimalarial Drug Lead: Primary Screen; Plasmodium falciparum AMA1 (3D7) - RON2 peptide interaction; AlphaScreen AMA1-biotinylated RON2 peptide binding; Potency, µM (titrated, usually from 58.2 µM), inactives show at the highest dose activity change, negative = inhibition, hits mostly inhibitors; 360,000 tested, 0.2% active;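 further: 0% = vehicle wells and -100% = peptide control; nearly all actives have a fitted effect of over 45% in size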
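AMA1 (3D7) with his tag at 25 nM final met compounds first, then biotinylated RON2 peptide at 25 nM; detection used donor plus acceptor beads, 10 µg/mL apiece, read by AlphaScreen after 30 min at room temperature.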
Pf growth 96h: Primary qHTS for delayed death inhibitors of the malarial parasite plastid, 96 hour incubation. P. falciparum luciferase reporter growth, 96 h. Potency, µM (highest dose often 28.7 µM), inactives show at the highest dose activity change, negative = inhibition, most hits filed as inhibitors. 320,000 tested, 6.9% active. AID 504834, 2011
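Erythrocytes infected with luciferase-expressing P. falciparum were dispensed at 2% hematocrit and 0.05% parasitemia (final), then incubated with compounds 96 hours at 37 C in 5% CO2. Luminescence after detection reagent addition reported growth.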
VACV mCherry inh: qHTS for Stage-Specific Inhibitors of Vaccinia Orthopoxvirus: mCherry Reporter Primary qHTS | Potency, µM (top dose mostly 36.5 µM), inactives show at the highest dose activity change, negative = inhibition, hits mostly inhibitors | 310,000 tested, 0.63% active | Vaccinia virus mCherry reporter infection, fluorescence; calls by dose curve; tested in A549 cells; further: nearly all actives have a fitted effect of over 35% in size
Vaccinia Venus: qHTS for Stage-Specific Inhibitors of Vaccinia Orthopoxvirus: Venus Reporter Primary qHTS. Vaccinia virus Venus reporter expression, fluorescence. Potency, µM (top dose mostly 36.5 µM), without a hit: at the highest dose activity change, negative = inhibition, most hits filed as inhibitors. 330,000 tested, 0.46% active. AID 720580, 2013; calls by dose curve; tested in A549 cells; further: nearly all actives have a fitted effect of over 30% in size
Active calls of the source: *; i = inactive; u = inconclusive; x = not tested or not shown; [ ] = another dose, or the depositor's remark. Unless noted, the call rests on the fitted dose curve; in most records, active means well fitted curve in the direction sought with a large enough effect; inconclusive means small, poorly fitted or top-dose-only effect, or another doubt; inactive means no such curve, though single readings can be large; an effect the other way counts as inactive or inconclusive. Unless noted, on the % scale 0 is the no-effect control and ±100 the full control effect; potency means the concentration at half of the fitted maximal effect.

SMILES	Pf growth 48h	AMA1-RON2 inh	Pf growth 96h	VACV mCherry inh	Vaccinia Venus
NC(=O)c1ccccc1NC(=O)CC12CC3CC(CC(C3)C1)C2	-11%	-1%	9.3µM*	x	x
CCN(CC)CCCNC(=O)C1CCN(S(=O)(=O)CC)CC1	x	x	x	-12%	-6%
O=C(Nc1cccnc1Cl)C1CCCN(c2ncnc3c2nc2n3CCCCC2)C1 (stereo not given)	-10%	22%	12µM*	x	x
CC1=CC(C)(C)N(C(=O)c2ccc(F)cc2)c2cc3c(cc21)OCO3	12µM*	u	-18%	i	-12%
CCc1ccccc1Nc1nc(N)nc(COC(=O)C2CCN(C(=O)c3ccc(F)cc3)CC2)n1	12µM*	8%	u	i	-6%
COc1ccc(C2c3ccc4ccccc4c3Oc3ncn(Cc4ccco4)c(=N)c32)cc1OC (stereo not given)	13µM*	-8%[11.6 µM]	u	-23%	u
CCOc1ccc(S(=O)(=O)N(CC(=O)Nc2cccnc2)c2ccc(F)cc2)cc1	19%	-4%	5.9µM*	-23%	-14%
O=C(Nc1ccc(F)cc1F)c1cc2nc(-c3ccco3)cc(C(F)(F)Cl)n2n1	x	x	x	-25%	-8%
O=C(CSc1nc2c(c(C(F)(F)F)n1)CCc1ccccc1-2)NCc1ccco1	-24%	-2%	38%	-8%	-10%
Cc1onc(-c2ccccc2Cl)c1C(=O)OCc1cnc(Cl)s1	0%	33%	0%	x	x
Cc1oc(-c2cccc(NC(=O)c3ccccn3)c2)nc1CNC(=O)C#Cc1ccccc1	x	x	x	-3%	-16%
CN1CCc2c(c3cnc4cc(Cl)ccc4c3n2C)C1	x	x	x	6%	-13%
CCN(CC)c1ccc(NC(=S)Nc2ccc(F)cc2)cc1	u	32µM*	4%	-13%	-6%
NC(=O)C1CCN(c2nc(-c3ccccc3)cs2)CC1	16%	x	u	x	x
Cc1ccc(C(=O)CSc2nnc(-c3ccco3)o2)o1	32%	-1%	x	u	10µM*
Cc1[nH]c2ccc(OC(F)(F)F)cc2c1CCNCc1ccc(Cl)cc1	u	-28%	u	-24%	-22%
CCNC(=S)N(CCc1c(C)[nH]c2ccc(C)cc12)Cc1cc(OC)c(OC)c(OC)c1	u	-26%	u	i	u
O=C(c1ccccc1OC(F)F)N1CCN(S(=O)(=O)c2ccc3c(c2)OCCCO3)CC1	15µM*	37%	-25%	x	x
COC(=O)[C@@]1(Cc2ccc(F)cc2)[C@H]2c3cc(C(=O)N(C)C)n(CCc4ccccn4)c3C[C@H]2CN1C(=O)c1ccccc1	2.6µM*	6%	3.3µM*	i	-10%
Cc1cc(C(=O)OCC(=O)c2cccc([N+](=O)[O-])c2)c2cccc(C)c2n1	u	-3%	0.41µM*	x	-10%
CCSc1nc(NCCN(C)C)c2c3c(sc2n1)COC(C)(CC)C3 (stereo not given)	3.3µM*	3%	12µM*	-10%[7.34 µM]	-8%[7.34 µM]
CCCNC(=S)N1CCN(C(c2ccccc2)c2ccccc2)CC1	u	-6%[11.6 µM]	u	-16%	-10%
CCCN(CCC)S(=O)(=O)c1cc(Br)cc2c1N(C(=O)CC)CC2	1µM*	-4%	u	u	-25%
O=C(CCc1nc2ccccc2c(=O)[nH]1)N1CCN(S(=O)(=O)c2ccccc2Br)CC1	u	15%	u	u	10µM*
COc1ccc2c(Sc3ccccc3)c(C(=O)NCc3ccc(OC(C)C)cc3)[nH]c2c1	x	x	x	i	-10%
COc1ccccc1NC(=S)N(Cc1ccco1)Cc1cc2cccc(C)c2[nH]c1=O	u	-24%	-4%	-22%	-18%
CC(C)CNC(=O)c1c(-c2ccccc2)c(-c2ccccc2)nn(C)c1=O	x	x	x	-7%	-6%
CCOc1ccccc1NS(=O)(=O)c1ccc2c(c1)CC(C)N2C(=O)C1CCC1 (stereo not given)	x	x	x	-18%	-12%
